Test results taken from PubChem BioAssay AID1159607 (Small Molecule Screening Facility, UW Madison, 2016).
The whole screen tested about 70,000 compounds, of which about 400 (0.57%) were called active. The sample holds actives, similar compounds and a random draw of the others, so the mix is not that of the screen. A number with no mark means an inactive call. Rule as the data show it: active = FP signal below about 40; inactive = the rest.

Test system: RMI core complex (RMI1/RMI2) binding to FANCM MM2 peptide, human
Test: disruptors of RMI1/RMI2 association with MM2 peptide – biochemical, fluorescence polarization, human, primary screen (AID 1159607)
Conditions: RMI core complex with F-MM2 peptide, at 33 µM, stronger effect = lower value

Question: For `COc1ccc(-c2cc(C(F)(F)F)n3nc(C(=O)Nc4cc5c(cc4[N+](=O)[O-])OCCO5)cc3n2)cc1`, which FP signal (polarization) is on record?
Answer: 37

Question: How did the FP signal (polarization) turn out when `CSc1ccc2nc(NC(=O)c3ccc(S(=O)(=O)N4CCc5ccccc5C4)cc3)sc2c1` was run?
Answer: 70

Question: For `COc1ccc(CC(=O)Nc2ccc(SCC(=O)N3CCCC3)nn2)cc1OC`, which FP signal (polarization) is on record?
Answer: 61

Question: For `O=C(COc1ccc(Cl)cc1)Nc1ccc2c(c1)C(=O)NCCO2`, which FP signal (polarization) is on record?
Answer: 60

Question: With `Cc1cccnc1N=Cc1cc(Cl)cc(Cl)c1O` as the compound, how does the FP signal (polarization) read?
Answer: 29 (active)

Question: Which FP signal (polarization) does the source give for `O=C(c1ccc(=O)n(Cc2cccc(F)c2)n1)N1CCN(Cc2ccccc2)CC1` here?
Answer: 59

Question: Which FP signal (polarization) does the source give for `COc1cccc2cc(C(=O)Nc3ccc4nc(N5CCN(C)CC5)sc4c3)oc12` here?
Answer: 64

Question: Which FP signal (polarization) does the source give for `CCc1cc(C(=O)c2ccc(OC)cc2)c(NC(=O)CN2CCN(C)CC2)s1` here?
Answer: 69

Question: `COCCN1CCCc2ccc(NS(=O)(=O)c3ccc(C)c(Cl)c3)cc21` was tested. Which FP signal (polarization) did it give?
Answer: 78

Question: `COc1ccccc1CCNC(=O)Cc1csc(Nc2ccc(F)cc2)n1` was tested. Which FP signal (polarization) did it give?
Answer: 65

Question: For `Cc1cccc(NC(=O)Nc2ccc(Nc3ccc(-n4cccn4)nn3)cc2)c1C`, which FP signal (polarization) is on record?
Answer: 85

Question: How did the FP signal (polarization) turn out when `Nc1c(C(=O)c2cccc(Br)c2)sc2nc3c(c(-c4cccs4)c12)CCCC3` was run?
Answer: -15

Question: `CCOC(=O)c1oc2ccccc2c1NC(=O)c1cccc(N2C(=O)CCC2=O)c1` was tested. Which FP signal (polarization) did it give?
Answer: 74

Question: With `CCCc1cc(=O)n(CC(=O)Nc2ccccc2F)cn1` as the compound, how does the FP signal (polarization) read?
Answer: 65

Question: With `Cn1c(SCC(=O)NCc2ccc(F)cc2)nc2cc(-c3ccccc3)sc2c1=O` as the compound, how does the FP signal (polarization) read?
Answer: 104

Question: How did the FP signal (polarization) turn out when `Cc1ccc2nc(NC(=O)CSc3nnc4ccc(-c5ccccn5)nn34)sc2c1` was run?
Answer: 69

Question: Which FP signal (polarization) does the source give for `Nc1c(C(=O)c2ccc(Cl)cc2)sc2nc(-c3cccs3)cc(C(F)(F)F)c12` here?
Answer: 19

Question: `O=C(Cn1nc(-c2ccc(F)cc2)c2sc(N3CCCC3)nc2c1=O)Nc1ccc(F)cc1F` was tested. Which FP signal (polarization) did it give?
Answer: 92

Question: How did the FP signal (polarization) turn out when `COc1ccc(Cl)cc1C(=O)Nc1nnc(-c2cccc([N+](=O)[O-])c2)s1` was run?
Answer: 74

Question: `Cc1nc2c(=O)n(Cc3cccc(F)c3)nc(-c3ccco3)c2s1` was tested. Which FP signal (polarization) did it give?
Answer: 62

Question: Which FP signal (polarization) does the source give for `COc1cc(-c2noc(-c3cc(-c4ccccc4)n[nH]3)n2)cc(OC)c1OC` here?
Answer: 95

Question: `Cc1ccc2c(c1)nnc1nnc(SCC(=O)O)n12` was tested. Which FP signal (polarization) did it give?
Answer: 2 (active)

Question: With `Cc1noc(NS(=O)(=O)c2ccc(N/C=C(\C#N)c3nc4ccccc4n3C)cc2)c1C` as the compound, how does the FP signal (polarization) read?
Answer: 68

Question: `Cc1c(/C=N\Nc2ccc([N+](=O)[O-])cc2)sc2ccccc12` was tested. Which FP signal (polarization) did it give?
Answer: 64

Question: With `CN1C(=O)c2ccc(NC(=O)c3ccn(C)n3)cc2C1=O` as the compound, how does the FP signal (polarization) read?
Answer: 71

Question: Which FP signal (polarization) does the source give for `O=C(Cc1csc(Nc2ccc(F)cc2)n1)NCc1ccccn1` here?
Answer: 9 (active)

Question: How did the FP signal (polarization) turn out when `Cc1ccccc1OCCCn1c(C2CC(=O)N(C(C)(C)C)C2)nc2ccccc21` (stereo not given) was run?
Answer: 69

Question: How did the FP signal (polarization) turn out when `COc1cccc2cc(-c3cc(=O)oc4cc(OCC(=O)OC(C)(C)C)ccc34)c(=O)oc12` was run?
Answer: 67

Question: How did the FP signal (polarization) turn out when `C=Cc1cc2ccc(C)cc2nc1Cl` was run?
Answer: 58

Question: With `O=C(NCCn1ncc2c(=O)n(Cc3cccc([N+](=O)[O-])c3)cnc21)C1CC(=O)N(c2ccc(F)cc2)C1` (stereo not given) as the compound, how does the FP signal (polarization) read?
Answer: 71
